Results filed as inconclusive are left out. The call rests on the fitted dose curve; in most records, active means well fitted inhibition curve with a large enough effect; inconclusive means small, poorly fitted or top-dose-only effect; inactive means no such curve, though single readings can be large or run the other way.
The compounds below were run against Coelenterazine h 2-monooxygenase (Renilla reniformis) (UniProt P27652) (assay: qHTS Assay for Inhibitors of Sea Pansy Luciferase from the GSK Published Protein Kinase Inhibitor Set). Settings: purified Renilla luciferase, luminescence; series mostly up to 57.5 µM; activity change, negative = inhibition: at the top concentration.
In short: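 Purified R. reniformis luciferase (1 nM final) with 5 uM coelenterazine h in 50 mM Tris acetate pH 7.5, 100 uM NaCl, 0.01% Tween-20, 0.05% BSA. A titration, about 60 uM to 300 pM; luminescence read after about 2 min.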

Chain of Coelenterazine h 2-monooxygenase (Renilla reniformis) (P27652 whole entry, looked up): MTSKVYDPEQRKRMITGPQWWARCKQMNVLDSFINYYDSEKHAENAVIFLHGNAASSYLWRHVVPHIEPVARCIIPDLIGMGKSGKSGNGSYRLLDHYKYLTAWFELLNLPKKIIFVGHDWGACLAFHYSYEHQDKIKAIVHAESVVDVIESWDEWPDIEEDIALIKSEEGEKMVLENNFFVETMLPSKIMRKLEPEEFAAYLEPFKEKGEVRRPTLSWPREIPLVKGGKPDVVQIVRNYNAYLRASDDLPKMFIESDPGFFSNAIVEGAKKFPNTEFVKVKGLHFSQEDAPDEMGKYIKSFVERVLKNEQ

Activity change, negative = inhibition, inactive:
CC(=O)Nc1cccc(C#Cc2cncnc2Nc2ccc(OCc3cccc(F)c3)c(Cl)c2)c1 9.74%, CC(C)c1ccc2c(N=Nc3ccc(S(N)(=O)=O)cc3)c(O)[nH]c2c1 10.9%, COc1ccc(-c2cc(-c3cn[nH]c3-c3ccccn3)ccn2)cc1 29.3%, CS(=O)(=O)CCNCc1ccc(-c2ccc3ncnc(Nc4ccc(OCc5ccccc5)c(C(F)(F)F)c4)c3c2)o1 22.7%, CN(c1ccc(NC(=O)Nc2ccc(OC(F)(F)F)cc2)cc1)c1ccnc(Nc2cccc(S(N)(=O)=O)c2)n1 0%, COc1ccc2c(-c3ccnc(Nc4cccc(OC(F)(F)F)c4)n3)cnn2n1 43.3%, COc1ccc(COc2ccc(Cc3cnc(N)nc3N)cc2OC)cc1 52.5%, CS(=O)(=O)CCNCc1ccc(-c2ccc3ncnc(Nc4ccc(OCc5cccc(C(F)(F)F)c5)cc4)c3c2)o1 41.9%, NC(=O)c1cc(-c2ccc(F)cc2)cc(-c2ccncc2)c1N 10.4%, CC1=C(C(=O)Nc2cc(Cl)c3[nH]ncc3c2)C(c2ccc(C(F)(F)F)cc2)CC(=O)N1 (stereo not given) 14.7%

— PubChem BioAssay AID652015 (National Center for Advancing Translational Sciences (NCATS), 2013)
